Sampled rows, rich in hits. Any-hit rate of the full collection: about 3.2%.
Tau ThT inhib: inhibitors of human tau fibril formation, thioflavin T binding. P10636. recombinant tau K18 P301L, heparin-induced fibrillization, ThT fluorescence. Potency, µM (highest dose often 57.4 µM), for the others: at the top dose activity, negative = inhibition, usual class: inhibitors. hit rate 2.1% among 270,000; further: nearly all actives have a fitted effect of over 55% in size
Target sequence (P10636 561-689 P618L limits assumed): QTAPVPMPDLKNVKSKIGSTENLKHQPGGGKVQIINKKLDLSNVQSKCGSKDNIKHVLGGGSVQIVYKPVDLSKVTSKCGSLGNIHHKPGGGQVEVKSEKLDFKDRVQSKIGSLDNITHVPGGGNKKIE
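Recombinant human tau K18 fragment […] carrying P301L, 15 uM unlabeled plus 0.24 uM Alexa 594-labeled, was fibrillized with 20 uM heparin in 100 mM sodium acetate pH 7 for 6 hr at 37 C; 30 uM ThT fluorescence read after 1 hr.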
TRb-SRC2 inh: inhibitors of human thyroid hormone receptor beta-SRC2 interaction | P10828 | TRbeta-SRC2 peptide binding, fluorescence polarization; receptor liganded with 1 µM T3 | Potency, µM (doses to about 106 µM), for the others: at the highest dose activity change, negative = inhibition, hits mostly inhibitors | hit rate 0.065% among 280,000 | AID 1469;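 further: plate controls were bound peptide for no effect and peptide without receptor for full effect; nearly all actives have a fitted effect of over 50% in size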
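Fluorescence polarization of 20 nM Texas Red SRC2 peptide with 0.6 uM human TRb ligand-binding domain, in Tris buffer with 1uM T3 and 5% DMSO. Incubated 5 hr ambient; normalized to unbound and bound controls.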
Tau fluor cs: counter-screen for tau fibril formation inhibitors; tau K18 P301L (four-repeat tau fragment) Alexa594 fluorescence, heparin fibrillization; Potency, µM (highest dose often 57.7 µM), without a hit: at the highest dose activity change, negative = decrease; hit rate 0.93% among 280,000; further: nearly all actives have a fitted effect of over 55% in size
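Human K18 P301L tau (15 uM unlabeled plus 0.24 uM Alexa 594-labeled, final) in 100 mM sodium acetate pH 7 was mixed with compound and 20 uM heparin and incubated 6 hr at 37 C.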
TR SRC2 fluor cs: counter-screen for TRb-SRC2 inhibitors: fluorescence interference | TRb/SRC2 Texas Red total fluorescence interference | Potency, µM (titrated, usually from 106 µM), for the others: at the top dose fluorescence change, negative = quenching | hit rate 0.29% among 280,000 | AID 1479; active means well fitted curve in either direction with a large enough effect; inconclusive means small, poorly fitted or top-dose-only effect
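Human TRβ ligand-binding domain (0.6 uM) and Texas Red SRC2 peptide (20 nM) in Tris buffer with 1 uM T3 and 5% DMSO were incubated with pinned compound for 5 hr at ambient temperature. Total fluorescence was computed as S + 2P (555/632 nm).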
GoLoco inh red: RGS12 GoLoco-Gai1 interaction inhibition | Gai1:RGS12 GoLoco peptide FP, rhodamine, 10 min | hit rate 0.44% among 230,000 | Potency, µM (series often up to 61.6 µM), inactives show at the top dose activity, negative = inhibition, usual class: inhibitors | AID 880 | P63096; active means well fitted inhibition curve with a large enough effect, not every such curve was filed as active; inactive means no such curve, though single readings can be large or run the other way; further: nearly all actives have a fitted effect of over 30% in size
Target sequence (P63096 whole entry, looked up): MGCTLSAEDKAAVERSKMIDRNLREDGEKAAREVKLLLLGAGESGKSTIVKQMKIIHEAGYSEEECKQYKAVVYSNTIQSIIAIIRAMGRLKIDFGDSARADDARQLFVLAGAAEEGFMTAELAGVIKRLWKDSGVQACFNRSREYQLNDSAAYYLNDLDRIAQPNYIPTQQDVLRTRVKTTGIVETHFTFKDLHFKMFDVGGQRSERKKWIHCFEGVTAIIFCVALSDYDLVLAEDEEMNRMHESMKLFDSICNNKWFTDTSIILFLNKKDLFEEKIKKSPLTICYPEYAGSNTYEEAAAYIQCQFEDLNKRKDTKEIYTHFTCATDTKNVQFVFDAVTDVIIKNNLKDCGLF
Tau FP inhib: inhibitors of human tau fibril formation; P10636; K18 P301L tau heparin fibrillization, Alexa594 FP, 6 h; Potency, µM (highest dose often 57.7 µM), without a hit: top-dose activity, negative = inhibition, actives largely listed as inhibitors; hit rate 0.39% among 280,000; AID 1468; further: nearly all actives have a fitted effect of over 55% in size
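Quantitative HTS format: compounds meet 15 uM recombinant K18 P301L tau and Alexa 594-tau tracer in 100 mM sodium acetate pH 7; 20 uM heparin triggers fibrillization at 37 C over 6 hr; FP gives the signal.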
Starred values were filed as active, the others as inactive; [ ] = remark or other dose. Unless noted, the call rests on the fitted dose curve; in most records, active means well fitted curve in the direction sought with a large enough effect; inconclusive means small, poorly fitted or top-dose-only effect, or another doubt; inactive means no such curve, though single readings can be large; an effect the other way counts as inactive or inconclusive. Unless noted, on the % scale 0 is the no-effect control and ±100 the full control effect; potency means the concentration at half of the fitted maximal effect.

Screening Cc1ccc(NS(=O)(=O)c2ccc3[nH]c4c(c3c2)CCCCC4)cc1 returned Tau ThT inhib 0%, TRb-SRC2 inh 1%, Tau fluor cs 7.9µM*[quencher], TR SRC2 fluor cs -3% and Tau FP inhib 2%.
CC(=O)/C(N=Nc1ccc2c(c1)OCO2)=C(\C)O was read as Tau ThT inhib 3.5µM*, TRb-SRC2 inh -11%, Tau fluor cs -14%, TR SRC2 fluor cs 3%, GoLoco inh red 20% and Tau FP inhib 5%.
`CCS(=O)(=O)c1ccc2oc(Nc3cc(C)cc(C)c3)nc2c1` gave Tau ThT inhib -11%, TRb-SRC2 inh -2%, Tau fluor cs inconclusive, TR SRC2 fluor cs 0%, GoLoco inh red 15% and Tau FP inhib 0%.
For CCN(CC)c1ccc(NC(=O)c2sc3ccccc3c2Cl)cc1 the results were Tau ThT inhib 0.89µM*, TRb-SRC2 inh 0%, Tau fluor cs inconclusive, TR SRC2 fluor cs -4% and Tau FP inhib 2%.
Screening COc1cccc(NC(=O)C2CCN(S(=O)(=O)c3ccc4[nH]c5c(c4c3)CCCCC5)CC2)c1 returned Tau ThT inhib 3%, TRb-SRC2 inh 0%, Tau fluor cs 6.3µM*[quencher], TR SRC2 fluor cs 0% and Tau FP inhib -14%.
`CC(=O)c1ccc(NC(=O)Nc2ccc3c(c2)N(C)C(=O)CS3)cc1` gave Tau ThT inhib inconclusive, TRb-SRC2 inh 1%, Tau fluor cs 13µM*[quencher], TR SRC2 fluor cs 0%, GoLoco inh red 43% and Tau FP inhib -3%.
Cc1ccc(N2C(=O)CC(Sc3ccccc3C(=O)O)C2=O)c([N+](=O)[O-])c1 (stereo unspecified) was read as Tau ThT inhib inconclusive, TRb-SRC2 inh -7%, Tau fluor cs -23%, TR SRC2 fluor cs -3%, GoLoco inh red -14% and Tau FP inhib -2%.
Screening CCC1CN(C(=O)N2CCC(C(=O)NCCCc3ccccc3)CC2)c2cc(C)ccc2O1 (stereo unspecified) returned Tau ThT inhib -6%, TRb-SRC2 inh 7%, Tau fluor cs -19%, TR SRC2 fluor cs -20% and Tau FP inhib inconclusive.
`O=C(CCCn1c(=O)c2cccn2c2ccc(F)cc21)NCCc1ccccc1` gave Tau ThT inhib -6%, TRb-SRC2 inh -1%, Tau fluor cs 4%, TR SRC2 fluor cs inconclusive and Tau FP inhib -7%.
`CC(C)=CCC[C@](C)(O)C1CC[C@]2(C)[C@@H]1CC[C@@H]1[C@@]3(C)CCC(=O)C(C)(C)[C@@H]3CC[C@]12C` (stereo partly specified) gave TRb-SRC2 inh 7% and TR SRC2 fluor cs -3%.
`COc1ccc(SCC(CC(C)C)N2CCN(C)CCC2=O)cc1` (stereo unspecified) gave TRb-SRC2 inh -5% and TR SRC2 fluor cs -1%.
CCOc1ccccc1N1CSC2=C(C#N)C(c3c(OC)ccc4ccccc34)CC(=O)N2C1 (stereo unspecified) was read as Tau ThT inhib 4µM*, TRb-SRC2 inh inconclusive, Tau fluor cs inconclusive, TR SRC2 fluor cs -20%, GoLoco inh red -12% and Tau FP inhib 10µM*.
For CC12CC[C@@](C(=O)O)(C(=O)C1=O)C2(C)C the results were Tau ThT inhib -5%, TRb-SRC2 inh 6%, Tau fluor cs -4%, TR SRC2 fluor cs 1%, GoLoco inh red 2% and Tau FP inhib -5%.
CCCN(CCC)CC(O)Cn1cc(/C=C/C(=O)c2ccc(OCC)cc2)c2ccccc21 (stereo unspecified) was read as Tau ThT inhib 8.9µM*, TRb-SRC2 inh -3%, Tau fluor cs inconclusive, TR SRC2 fluor cs -4% and Tau FP inhib 0%.
For CCN1CCN(Cc2ccc(NC(=O)c3cc(NC(=O)c4cc(-c5ccc(OC)cc5)n[nH]4)cc(OC)c3)cc2C(F)(F)F)CC1 the results were Tau ThT inhib inconclusive, TRb-SRC2 inh 4%, Tau fluor cs inconclusive, TR SRC2 fluor cs 0%, GoLoco inh red 5% and Tau FP inhib 28µM*.
Screening COc1ccc(C2(Nc3cccc(C(=O)O)c3C)C(=O)c3ccccc3C2=O)cc1 returned Tau ThT inhib 2%, TRb-SRC2 inh -1%, Tau fluor cs 1%, TR SRC2 fluor cs -3% and Tau FP inhib -1%.
`COC(=O)C1=C(C(=O)OC)[C@@H]2N(Cc3ccccc3)c3ccccc3[C@@]23C[C@@H](C(=O)OC)N(S(=O)(=O)c2ccc(Br)cc2)C3=N1` gave Tau ThT inhib 6%[11.5 µM], TRb-SRC2 inh 8%[11.2 µM], Tau fluor cs 4%[11.6 µM], TR SRC2 fluor cs 0%[11.2 µM], GoLoco inh red 7%[14.2 µM] and Tau FP inhib 4%[11.6 µM].
CC(=O)Nc1ccc(C(=O)Nc2ccc3c(c2)N(C2CCCC2)C(=O)c2ccccc2S3)cc1 was read as Tau ThT inhib 13%, TRb-SRC2 inh -8%, Tau fluor cs inconclusive, TR SRC2 fluor cs -4% and Tau FP inhib 13µM*.
`CCOc1ccc(NC(=O)CCCc2nnc3n(C)c(=O)c4sccc4n23)cc1` gave Tau ThT inhib -6%, TRb-SRC2 inh -7%, Tau fluor cs -8%, TR SRC2 fluor cs -2% and Tau FP inhib -3%.
`CCOc1ccc(/C=C2\SC(=S)N(NS(=O)(=O)c3ccccc3)C2=O)cc1OC` gave Tau ThT inhib 14µM*, TRb-SRC2 inh 4%, Tau fluor cs -6%, TR SRC2 fluor cs -4%, GoLoco inh red 9% and Tau FP inhib 8%.
O=C(O)CSc1c2c(nc3cc(C(=O)NCCN4CCOCC4)ccc13)CCC2 was read as Tau ThT inhib -17%, TRb-SRC2 inh -12%, Tau fluor cs -8%, TR SRC2 fluor cs 50µM*[fluorescent], GoLoco inh red -16% and Tau FP inhib 6%.
C=CCn1c(NC(=O)c2ccc(Br)o2)c(S(=O)(=O)c2ccccc2)c2nc3ccccc3nc21 was read as Tau ThT inhib 20µM*, TRb-SRC2 inh -20%, Tau fluor cs -27%, TR SRC2 fluor cs -3%, GoLoco inh red 6% and Tau FP inhib inconclusive.

Screens (PubChem BioAssay)
